The entries come from a sample that favours hits as a whole.
Sm TGR block: inhibitors of Schistosoma mansoni thioredoxin glutathione reductase | Q962Y6 | purified TGR, DTNB reduction, TNB absorbance 405 nm | Potency, µM (doses to about 114 µM), for inactives: at the highest dose activity change, negative = inhibition, hits mostly inhibitors | 3% of 360,000 active | AID 485364; note: potency is the fitted concentration of half-maximal effect; % is set by controls: 0 for no effect and ±100 for the full control effect; nearly all actives have a fitted effect of over 60% in size
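First, TGR (20 nM dispensed) and NADPH were mixed with compound. Second, a 15 min room-temperature incubation followed. Third, further NADPH and then DTNB were added to start the reaction. Finally, TNB absorbance was monitored kinetically.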
Tb PYK inh: blocks Trypanosoma brucei pyruvate kinase; TbPYK enzyme, Kinase-Glo Plus ATP luminescence, 45 min; Potency, µM (series often up to 76.8 µM), inactives show at the top dose activity, negative = inhibition, usual class: inhibitors; AID 624173; 0.12% of 410,000 active; note: potency is the fitted concentration of half-maximal effect; % is set by controls: 0 for no effect and ±100 for the full control effect; nearly all actives have a fitted effect of over 50% in size
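TbPYK + substrate in 50 mM TEA pH 7.2, 100 mM KCl, 10 mM MgCl2, 0.05% BSA, 0.01% Tween-20; cpd pinned; ADP 130 uM final; 45 min RT; Kinase-Glo Plus 10 min; luminescence endpoint.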
Giardia FBPA inh: Giardia lamblia aldolase inhibition; A8B2U2; purified Giardia FBPA; Potency, µM (titrated, usually from 59.6 µM), inactives show at the highest dose activity, negative = inhibition, usual class: inhibitors; 0.71% of 290,000 active; note: potency is the fitted concentration of half-maximal effect; % is set by controls: 0 for no effect and ±100 for the full control effect; nearly all actives have a fitted effect of over 55% in size
Target sequence (A8B2U2 whole entry, looked up): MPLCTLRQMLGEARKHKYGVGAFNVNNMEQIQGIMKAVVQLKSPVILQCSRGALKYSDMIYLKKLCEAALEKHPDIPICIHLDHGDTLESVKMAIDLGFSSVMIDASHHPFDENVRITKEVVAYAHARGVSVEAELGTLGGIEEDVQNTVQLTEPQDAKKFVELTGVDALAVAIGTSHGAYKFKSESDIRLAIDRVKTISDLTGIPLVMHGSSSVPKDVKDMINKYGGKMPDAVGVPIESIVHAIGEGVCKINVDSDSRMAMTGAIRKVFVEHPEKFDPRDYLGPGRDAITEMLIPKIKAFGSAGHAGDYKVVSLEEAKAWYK
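40 nM FBPA preincubated 10 min at RT with compound (up to 57.5 uM final), then substrate plus GAPDH/TPI/NAD/arsenate coupling and diaphorase/resazurin added. Fluorescence read after 20 min at RT, 525/598 nm.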
CHX counter: counter-screen hit for Shiga toxin inhibitors, cycloheximide | cell reporter, cycloheximide protein synthesis inhibition counterscreen | max response, % | 12% of 300,000 active | AID 2314; in the data active = max response mostly above about 13%, no sharp cut-off; inactive = mostly below about 14%; note: read at 38.3 µM for the half of the compounds with a filed dose; 0% is about no effect
LmPK inhibitor: blocks Leishmania mexicana pyruvate kinase activity; Q27686; purified LmPK, Kinase-Glo ATP luminescence, 1 h; Potency, µM (highest dose often 57.5 µM), for the others: at the top dose activity change, negative = inhibition, most hits filed as inhibitors; 0.37% of 290,000 active; AID 1721; note: potency is the fitted concentration of half-maximal effect; % is set by controls: 0 for no effect and ±100 for the full control effect
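qHTS format; LmPK 0.1 nM; substrates PEP 0.5 mM and ADP 0.1 mM. One-hour room-temperature incubation, then coupled luciferase luminescence; 0.5 nM enzyme wells mark activation.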
Shiga inhibitor: inhibitors of Shiga toxin in Vero cells. AID 2315. Vero cells, Shiga toxin protein synthesis inhibition reporter. 9.2% of 290,000 active. inhibition, % at 38.7 µM; in the data active = inhibition mostly above about 28%, no sharp cut-off; inactive = mostly below about 43%; note: 0% is about no effect
LmPK confirm: Inhibits Leishmania mexicana pyruvate kinase, confirmation | shares compounds with LmPK inhibitor | purified LmPK, Kinase-Glo ATP luminescence, 1 h | Potency, µM (top dose mostly 57.5 µM), inactives show at the highest dose activity change, negative = inhibition, usual class: inhibitors | 40% of 150 active | AID 2559;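 active = compounds giving a full or partial concentration-response curve, as inhibitors or activators; inconclusive = weak, top-dose-only or unclear curve responses; inactive = no response at any tested dose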
Active calls of the source: *; ? = inconclusive; . = not tested or not shown; [ ] = dose if it differs, or a comment. Unless noted, calls come from the whole dose curve; as a rule, active = well fitted curve in the direction sought with a large enough effect; inconclusive = small, poorly fitted or top-dose-only effect, or another doubt; inactive = no such curve, though single readings can be large; an effect the other way counts as inactive or inconclusive.

SMILES	Sm TGR block	Tb PYK inh	Giardia FBPA inh	CHX counter	LmPK inhibitor	Shiga inhibitor	others
CC(NC(=O)c1ccc(OC2CCN(S(=O)(=O)N(C)C)CC2)cc1)C1CC1 (stereo not drawn)	3%	-1%	0%	20*	4%	3
Cc1cccc(NP(C)(=O)c2nc3c(s2)CCCC3)c1 (stereo not drawn)	1%	3%	-1%	25*	3%	37*
COc1ccc(N=Nc2n(C)c3ccccc3[n+]2C)cc1	5µM*	.	?	-2	1.4µM*	-19	LmPK confirm=13µM*
CCOc1ccc(C(=O)O/N=C(\N)c2ccccn2)cc1	6%	13µM*	11%	-12	?	-20	LmPK confirm=6.5µM*
O=C(Cc1ccccc1)N1CCc2ccccc21	-1%	-8%	21%	27*	0%	40*
CC(=O)Nc1ccc(C(=O)N(C)C(C(=O)Nc2ccc(C)cc2)c2ccccn2)cc1 (stereo not drawn)	-4%	0%	0%	-4	-9%	5
COc1cccc(CNC(=O)Cn2c(C)c3cnn(-c4ccccc4)c(=O)c3c2C)c1	0%	-4%	.	.	.	.
COc1cc2ccccc2cc1C(=O)Nc1ccc(C)cn1	-17%	-5%	-7%	48*	0%	102*
Cc1ccc(NC(=O)C(=O)NCC(c2ccc3c(c2)OCO3)N2CCN(C)CC2)cc1C (stereo not drawn)	-2%	2%	.	.	.	.
Cc1cccn2c(=O)c3cc(C(=O)NC4CCCCC4)c(=N)n(Cc4ccccc4)c3nc12	2.8µM*	3%	.	-3	3%	-17
CC1=CC(C)(C)N(C(=O)c2ccccc2)c2ccc(C)cc21	0%	2%	2%	-5	-1%	-14	LmPK confirm=5%
Cc1ccc(S(=O)(=O)NCCNC(=O)c2nonc2N)cc1	-12%	1%	3%	1	-2%	-6
O=C1CCCN1CCCN=c1c([N+](=O)[O-])nn(-c2ccc(Cl)cc2)n1O	-2%	1%	-7%	13	-4%	29
Cc1ccc(C(=O)Nc2nc(=O)n(C(=O)c3ccccc3Cl)s2)cc1	0%	-4%	?	31*	-9%	49*
COc1ccc(C(=O)C2CCCN(C(=O)c3noc4c3CCCC4)C2)cc1F (stereo not drawn)	6%	2%	2%	1	10%	-2
O=C(Nc1ccc2[nH]ncc2c1)c1ccccc1Br	-2%	3%	6%	18*	1%	22
COc1ccc(NC(=O)c2cc3nc(-c4ccc(Cl)c(Cl)c4)cc(C(F)(F)F)n3n2)c(OC)c1	-7%	-9%	.	.	.	.
CN(C)c1nc2c(c(N)nn2-c2ccc(Cl)cc2)c(=O)o1	2%	-4%	6%	1	0%	-12	LmPK confirm=5%
O=C(O/N=C1\CCCc2ccccc21)c1ccc(F)cc1	-4%	-8%	-1%	16*	-29%	21*
Clc1ccc2nc(CSCc3ccccc3)cn2c1	-16%	-3%	-2%	49*	-6%	99*
Cc1cc(C)cc(NC(=O)c2sc3nc(-c4ccccc4)cn3c2C)c1	-6%	0%	.	.	.	.
Cc1nn(C)c(C)c1S(=O)(=O)N(CC(=O)NCCc1ccc(Cl)cc1)c1ccc(C(C)C)cc1	3%	1%	.	.	.	.
Cc1cccc(/C=N/NC(=O)c2ccc(NC(=O)c3ccccc3Cl)cc2)n1	-2%	-9%	-9%	-1	0%	-10
CCOc1ccc(C2=NNC(c3cccnc3)=Nc3ccc(OC)cc32)cc1	19%	4%	-5%	8	12%	15
Cc1ccc(C)c(NC(=O)CSc2c3c(nc4ccc(Cl)cc24)CCCC3)c1	1%	5%	.	.	.	.
SMILES	Sm TGR block	Tb PYK inh	Giardia FBPA inh	CHX counter	LmPK inhibitor	Shiga inhibitor	others
COc1ccc(CC(=O)N2CCc3cc(OC)c(OC)cc3C2COc2cc(C)cc(C)c2)cc1OC (stereo not drawn)	-2%	-1%	.	.	.	.
c1ccc2cc3[nH]c(CN4CCOCC4)nc3cc2c1	-22%	8%	0%	17*	0%	35*
O=C(COc1ccc(Cl)cc1)Nc1ccc(-c2nc3ccccc3s2)c(O)c1	2%	4%	.	.	.	.
O=C(NCc1ccc(F)cc1)c1ccc(S(=O)(=O)N2CCCC2)cc1	.	5%	.	.	.	.
COc1ccc(NS(=O)(=O)c2ccc(N3CCCC3)c(NC(=S)Nc3cccc(S(=O)(=O)N(C)C)c3)c2)cc1	3%	.	3%	33*	4%	63*
O=C(Nc1ccc2c(c1)OCCO2)c1coc2ccccc2c1=O	-1%	?	-10%	48*	7.9µM*	60*
Clc1ccccc1Nc1nc(-c2cccnc2)cs1	-4%[57.1 µM]	-7%	-11%	41*	-26%	50*
O=C(/C=C/c1cccnc1)c1cccc(O)c1	28µM*	-8%	-25%	-2	-6%	-5
COc1ccsc1C(=O)Nc1ccc(F)cc1F	8%	-3%	3%	30*	2%	31
Cc1ccc(Nc2nc(N)c([N+](=O)[O-])c(NCCO)n2)cc1C	2%	3%	-7%	27*	-3%	62
COc1ccccc1NC(=S)N1CCC(C(=O)c2ccc(F)cc2)CC1	2%	1%	2%	-4	0%	-16
Cn1c(=O)c2c(nc(C3CC4C5CCC(C5)C4C3)n2C)n(C)c1=O (stereo not drawn)	.	0%	.	.	.	.
O=C(Cn1cc(C(F)(F)F)ccc1=O)Nc1ccccc1	0%	0%	0%	12*	6%	44*
O=C(Nc1ccc2ccccc2n1)c1ccccc1	8%	-11%	-1%	49*	-25%	66*
Cc1ccc(C2=NOC(=O)/C2=C\c2ccccc2)cc1	.	-28%	.	.	.	.
COc1cc(/C=N/NC(=O)c2ccccn2)cc2c1OCO2	-2%	-2%	-3%	57*	-19%	107*
CNc1nc(SC(C)C(=O)Nc2ccc(Cl)c(Cl)c2)nc(N2CCOCC2)n1 (stereo not drawn)	1%	2%	3%	2	4%	-17
CC(=O)Nc1ccc(Nc2nc(-c3cc4ccccc4oc3=O)cs2)cc1	-27%	-6%	-7%	47*	6%	69*
COCCCN(C(=O)c1ccccc1)c1nc(-c2ccc(OC)cc2)cs1	-5%	-1%	-5%	1	-2%	-3
N/C(=N\OC(=O)c1ccccc1)c1ccccn1	2%	?	1%	-8	4.5µM*	-20	LmPK confirm=8.2µM*
CC(C)(C)c1nnc(N/N=C/c2ccccc2O)n(N)c1=O	-20%	-6%	-18%	-3	1%	-2
COc1cccc(C2N=C(c3ccccc3C)NO2)c1OC (stereo not drawn)	53%	2%	-20%	27*	5%	51*
Cc1ccc(-c2cc(C(=O)NCC3CCCO3)no2)cc1 (stereo not drawn)	13%	2%	-1%	48*	1%	49*
